# In the supplement of paper PMC10849652:
# Targets with a hit are over-represented here; the source holds about 8,800 in all. About 0.5% of all pairs of compound and target were hits. A number with no mark means an inactive call.
# Columns and labels:
# Assay in all cases: log2 fold change, soluble protein after heating vs DMSO (PISA); higher = thermal stabilisation; K562 lysate, 10 uM; active = over 0.2 and 3.5 SD of the protein, either way, in both replicates (recomputed)
# erlotinib = compound: C#Cc1cccc(Nc2ncnc3cc(OCCOC)c(OCCOC)cc23)c1 [erlotinib]
# Summary of the method: (§1)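 Quantification was by TMTpro 16plex LC-MS/MS with equalised channel sums, applied to the supernatant after 21,000xg for 90 min. Samples were crude K562 extract at 1 mg/mL protein in PBS pH 7.4 with 1 mM MgCl2, treated with 10 μM compound for 30 min, heated for 3 min across 48°C-58°C, pooled and brought to 0.5% NP-40 at 4°C. Values are log-two fold changes in thermal stability relative to solvent controls, from duplicates.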
# [1] = compound: C/C(=N\NC(=O)C1=CC(=CC=C1)S(=O)(=O)N2CCOCC2)/C3=C(C=CC(=C3)Cl)O
# Summary of the method: as §1
# [2] = compound: C1=CC(=CC=C1C2=NC3=C(N2)C=C(C=C3)C(=O)N)OC4=CC=C(C=C4)Cl
# Summary of the method: as §1
# [3] = compound: C1=CC2=C(C=CC(=C2)/C=C\3/C(=O)NC(=NCC4=CC=CS4)S3)N=C1
# Summary of the method: as §1
# [4] = compound: C1=CC2=NC=CN=C2C=C1/C=C/3\C(=O)NC(=O)S3
# Summary of the method: as §1
# [5] = compound: C1=CC=C(C=C1)C2=NC(=C(N2)C3=CC=NC=C3)C4=CC(=C(C=C4)Cl)O
# Summary of the method: as §1
# [6] = compound: C1=CC=C2C(=C1)C3=NNC4=CC=CC(=C43)C2=O
# Summary of the method: as §1
# [7] = compound: C1CCN(C1)C(=O)NC2=CC=CC(=C2)NC3=NC=C(C(=N3)NCCC4=CN=CN4)Br
# Summary of the method: as §1
# [8] = compound: C1CN(CCC1(CC2=CC=C(C=C2)Cl)N)C3=NC=NC4=C3C=CN4
# Summary of the method: as §1
# IRAK-1-4 Inhibitor I = compound: C1COCCN1CCN2C3=CC=CC=C3N=C2NC(=O)C4=CC(=CC=C4)[N+](=O)[O-] [IRAK-1-4 Inhibitor I]
# Summary of the method: as §1
# Sequence of UniProt Q9Y6R4 (Q9Y6R4 whole entry, looked up): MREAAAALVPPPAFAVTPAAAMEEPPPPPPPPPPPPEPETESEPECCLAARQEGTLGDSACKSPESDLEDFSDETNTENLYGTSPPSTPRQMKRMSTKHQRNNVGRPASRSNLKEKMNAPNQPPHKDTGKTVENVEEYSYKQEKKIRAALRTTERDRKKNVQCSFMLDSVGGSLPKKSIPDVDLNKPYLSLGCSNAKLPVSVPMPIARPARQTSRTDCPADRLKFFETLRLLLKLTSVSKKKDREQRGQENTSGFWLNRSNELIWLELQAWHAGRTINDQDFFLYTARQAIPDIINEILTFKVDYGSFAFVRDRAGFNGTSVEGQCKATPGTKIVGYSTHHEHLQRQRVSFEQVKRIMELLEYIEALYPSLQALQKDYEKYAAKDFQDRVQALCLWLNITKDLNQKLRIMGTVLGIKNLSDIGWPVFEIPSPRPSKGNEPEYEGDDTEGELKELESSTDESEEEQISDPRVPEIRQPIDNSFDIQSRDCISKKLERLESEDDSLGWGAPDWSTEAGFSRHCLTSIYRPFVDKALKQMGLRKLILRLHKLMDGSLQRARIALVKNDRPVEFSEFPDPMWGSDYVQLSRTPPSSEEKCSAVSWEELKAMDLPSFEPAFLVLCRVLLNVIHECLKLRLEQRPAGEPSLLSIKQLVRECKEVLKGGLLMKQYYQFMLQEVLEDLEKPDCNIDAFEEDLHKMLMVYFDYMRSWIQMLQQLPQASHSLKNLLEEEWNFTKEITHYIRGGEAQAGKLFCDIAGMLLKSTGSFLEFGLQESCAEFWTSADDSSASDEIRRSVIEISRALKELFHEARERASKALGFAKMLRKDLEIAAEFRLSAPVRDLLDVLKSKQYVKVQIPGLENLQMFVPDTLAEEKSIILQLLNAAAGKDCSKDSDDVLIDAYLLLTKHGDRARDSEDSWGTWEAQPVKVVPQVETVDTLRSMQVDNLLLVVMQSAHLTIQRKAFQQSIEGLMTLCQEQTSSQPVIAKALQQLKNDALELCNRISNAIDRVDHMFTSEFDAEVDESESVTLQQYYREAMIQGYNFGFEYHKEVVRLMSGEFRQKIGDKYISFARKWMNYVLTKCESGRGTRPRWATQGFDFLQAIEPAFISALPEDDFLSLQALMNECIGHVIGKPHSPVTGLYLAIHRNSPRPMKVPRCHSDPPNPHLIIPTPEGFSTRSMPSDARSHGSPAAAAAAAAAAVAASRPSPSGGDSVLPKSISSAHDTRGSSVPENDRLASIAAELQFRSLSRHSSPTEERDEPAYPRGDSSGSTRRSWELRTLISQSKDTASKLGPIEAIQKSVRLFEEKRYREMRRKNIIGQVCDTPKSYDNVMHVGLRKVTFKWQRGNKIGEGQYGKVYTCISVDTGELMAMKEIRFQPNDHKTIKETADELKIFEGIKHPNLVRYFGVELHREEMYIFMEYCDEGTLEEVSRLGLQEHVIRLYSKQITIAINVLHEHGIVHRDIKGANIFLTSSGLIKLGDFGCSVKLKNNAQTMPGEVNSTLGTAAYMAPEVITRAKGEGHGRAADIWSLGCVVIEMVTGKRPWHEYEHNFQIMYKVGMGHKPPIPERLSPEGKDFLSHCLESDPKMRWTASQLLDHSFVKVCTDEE
# Sequence of UniProt Q9HD34 (Q9HD34 whole entry, looked up): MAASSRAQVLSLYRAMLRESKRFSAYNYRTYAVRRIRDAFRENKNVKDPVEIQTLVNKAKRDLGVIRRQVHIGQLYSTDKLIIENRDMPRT
# Sequence of UniProt P48449 (P48449 whole entry, looked up): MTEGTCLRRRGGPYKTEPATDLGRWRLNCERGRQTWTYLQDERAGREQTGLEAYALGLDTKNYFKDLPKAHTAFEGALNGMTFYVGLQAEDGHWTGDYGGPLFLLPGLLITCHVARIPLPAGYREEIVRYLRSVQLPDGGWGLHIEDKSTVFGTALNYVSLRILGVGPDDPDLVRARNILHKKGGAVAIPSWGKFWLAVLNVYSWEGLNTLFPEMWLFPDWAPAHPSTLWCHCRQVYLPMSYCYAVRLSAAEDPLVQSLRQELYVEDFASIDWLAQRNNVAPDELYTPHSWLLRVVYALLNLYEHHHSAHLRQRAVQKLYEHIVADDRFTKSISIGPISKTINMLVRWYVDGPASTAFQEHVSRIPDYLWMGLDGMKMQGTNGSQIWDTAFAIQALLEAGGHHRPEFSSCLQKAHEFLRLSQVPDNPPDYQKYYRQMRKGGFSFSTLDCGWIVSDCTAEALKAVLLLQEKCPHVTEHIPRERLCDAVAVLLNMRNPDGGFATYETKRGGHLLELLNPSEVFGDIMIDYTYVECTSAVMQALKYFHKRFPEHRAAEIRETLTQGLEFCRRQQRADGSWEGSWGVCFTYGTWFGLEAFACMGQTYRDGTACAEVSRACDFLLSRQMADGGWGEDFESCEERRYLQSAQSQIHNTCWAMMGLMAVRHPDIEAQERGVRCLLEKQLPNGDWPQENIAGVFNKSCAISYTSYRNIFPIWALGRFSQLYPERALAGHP
# Sequence of UniProt Q8N4C8 (Q8N4C8 whole entry, looked up): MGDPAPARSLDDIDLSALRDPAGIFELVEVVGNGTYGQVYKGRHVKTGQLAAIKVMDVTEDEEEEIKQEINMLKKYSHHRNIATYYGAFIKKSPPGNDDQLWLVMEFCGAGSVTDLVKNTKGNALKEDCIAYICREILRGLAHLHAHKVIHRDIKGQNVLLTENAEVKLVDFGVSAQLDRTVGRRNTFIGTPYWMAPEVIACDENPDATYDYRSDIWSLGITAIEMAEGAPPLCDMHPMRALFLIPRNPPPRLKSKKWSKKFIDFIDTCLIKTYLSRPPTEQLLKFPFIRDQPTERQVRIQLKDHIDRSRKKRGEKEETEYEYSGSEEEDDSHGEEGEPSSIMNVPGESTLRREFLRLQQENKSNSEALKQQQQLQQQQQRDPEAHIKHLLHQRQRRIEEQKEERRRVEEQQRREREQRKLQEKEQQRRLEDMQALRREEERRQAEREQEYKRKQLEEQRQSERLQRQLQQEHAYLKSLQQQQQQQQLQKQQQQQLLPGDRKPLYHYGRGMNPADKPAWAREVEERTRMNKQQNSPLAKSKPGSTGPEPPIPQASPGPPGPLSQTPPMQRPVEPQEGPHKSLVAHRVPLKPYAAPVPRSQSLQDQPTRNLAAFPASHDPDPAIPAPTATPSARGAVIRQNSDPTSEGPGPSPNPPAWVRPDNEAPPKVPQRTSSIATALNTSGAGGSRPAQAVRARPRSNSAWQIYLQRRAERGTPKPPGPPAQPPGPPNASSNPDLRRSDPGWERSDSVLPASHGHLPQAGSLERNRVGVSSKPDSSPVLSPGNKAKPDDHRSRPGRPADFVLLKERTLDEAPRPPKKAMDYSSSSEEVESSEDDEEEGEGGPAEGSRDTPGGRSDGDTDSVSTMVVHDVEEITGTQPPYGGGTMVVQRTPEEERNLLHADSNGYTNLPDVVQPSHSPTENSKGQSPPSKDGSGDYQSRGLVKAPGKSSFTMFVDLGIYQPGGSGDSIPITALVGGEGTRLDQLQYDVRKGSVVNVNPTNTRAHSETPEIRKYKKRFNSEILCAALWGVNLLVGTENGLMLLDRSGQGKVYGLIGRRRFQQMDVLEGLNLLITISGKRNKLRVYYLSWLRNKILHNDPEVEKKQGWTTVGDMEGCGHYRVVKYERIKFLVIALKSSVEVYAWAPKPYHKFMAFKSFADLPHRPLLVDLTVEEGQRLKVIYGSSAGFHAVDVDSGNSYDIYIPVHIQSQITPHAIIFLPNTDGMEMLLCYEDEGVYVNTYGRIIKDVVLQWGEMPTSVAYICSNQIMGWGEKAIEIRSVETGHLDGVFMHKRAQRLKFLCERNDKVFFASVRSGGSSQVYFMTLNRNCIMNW
# Sequence of UniProt Q9BPX6 (Q9BPX6 whole entry, looked up): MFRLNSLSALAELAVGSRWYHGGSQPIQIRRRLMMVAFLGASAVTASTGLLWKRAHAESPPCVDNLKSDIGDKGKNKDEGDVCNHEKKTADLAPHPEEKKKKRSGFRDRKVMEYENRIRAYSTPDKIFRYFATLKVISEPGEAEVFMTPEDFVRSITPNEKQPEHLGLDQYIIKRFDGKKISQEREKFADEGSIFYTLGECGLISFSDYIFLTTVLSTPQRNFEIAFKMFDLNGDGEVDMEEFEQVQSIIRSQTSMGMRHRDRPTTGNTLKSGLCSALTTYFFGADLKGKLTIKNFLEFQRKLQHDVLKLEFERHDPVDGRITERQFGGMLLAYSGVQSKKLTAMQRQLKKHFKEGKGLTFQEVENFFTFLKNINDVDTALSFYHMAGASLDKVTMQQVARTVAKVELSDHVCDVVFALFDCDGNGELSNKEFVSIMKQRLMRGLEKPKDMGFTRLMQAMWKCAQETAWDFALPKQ
# Sequence of UniProt Q8IYU8 (Q8IYU8 whole entry, looked up): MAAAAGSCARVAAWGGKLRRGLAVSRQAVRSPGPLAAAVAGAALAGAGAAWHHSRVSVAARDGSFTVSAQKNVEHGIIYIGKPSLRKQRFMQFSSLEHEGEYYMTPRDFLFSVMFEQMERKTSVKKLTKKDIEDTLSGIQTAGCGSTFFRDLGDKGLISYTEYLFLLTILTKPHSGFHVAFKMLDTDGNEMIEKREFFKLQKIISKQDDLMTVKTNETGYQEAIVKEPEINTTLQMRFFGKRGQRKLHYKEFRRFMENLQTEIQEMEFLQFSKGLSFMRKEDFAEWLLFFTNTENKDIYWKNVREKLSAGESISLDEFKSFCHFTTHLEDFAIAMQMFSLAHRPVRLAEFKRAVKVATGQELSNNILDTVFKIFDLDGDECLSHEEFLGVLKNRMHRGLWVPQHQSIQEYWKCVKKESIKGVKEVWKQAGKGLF
# Sequence of UniProt O14880 (O14880 whole entry, looked up): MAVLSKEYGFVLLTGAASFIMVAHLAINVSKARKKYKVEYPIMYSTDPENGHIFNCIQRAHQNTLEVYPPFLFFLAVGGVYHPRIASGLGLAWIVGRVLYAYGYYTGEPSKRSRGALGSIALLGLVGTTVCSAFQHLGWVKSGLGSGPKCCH
Target,log2 fold change (erlotinib),log2 fold change [1],log2 fold change [2],log2 fold change [3],log2 fold change [4],log2 fold change [5],log2 fold change [6],log2 fold change [7],log2 fold change [8],log2 fold change (IRAK-1-4 Inhibitor I)
KIF4B (UniProt Q2VIQ3),-0.018,-0.035,-0.017,0.032,-0.005,0.034,0.004,-0.003,-0.027,-0.061
LSS (UniProt P48449),-0.023,0.057,0.001,0.053,-0.005,0.037,-0.006,-0.094,0.019,0
MCU (UniProt Q8NE86),0.045,-0.028,-0.09,0.02,0.057,-0.035,0.084,0.055,0.015,0.064
MAST4 (UniProt O15021),-0.019,-0.026,-0.031,0.027,-0.044,0.01,0.384 (active),0.149,-0.011,-0.008
MOCS3 (UniProt O95396),0.047,0.01,-0.033,-0.135,-0.011,-0.003,-0.02,0.143,-0.07,0.049
LRWD1 (UniProt Q9UFC0),-0.031,-0.002,0.031,0.032,0.057,0.016,-0.014,0.002,0.03,-0.02
LBR (UniProt Q14739),0.03,0.052,-0.066,-0.021,-0.081,-0.028,-0.08,-0.032,0.005,0.028
MICU1 isoform 3 (UniProt Q9BPX6),0.009,0.049,-0.029,-0.017,-0.012,-0.047,0.001,0.016,0.012,0.024
MINK1 (UniProt Q8N4C8),0.057,0.058,-0.059,0.135,0.045,-0.141,0,0.016,-0.037,0.061
MRPL10 isoform 2 (UniProt Q7Z7H8),-0.032,0,0.043,0.022,-0.141,-0.002,-0.016,-0.062,0.015,0.014
MICU2 (UniProt Q8IYU8),0.025,0.04,-0.008,-0.024,-0.011,0.061,-0.094,-0.037,0.038,-0.044
MGST3 (UniProt O14880),0.007,0.011,0.008,0.022,0.011,-0.021,-0.054,-0.009,-0.035,0.019
LYRM4 (UniProt Q9HD34),-0.009,0.016,0.02,-0.117,-0.017,-0.011,-0.002,-0.02,0.06,0.005
MAPKAPK5 (UniProt Q8IW41),-0.058,-0.045,0.016,0.12,0.007,-0.024,0.276 (active),0.035,0.031,-0.049
MAP3K4 (UniProt Q9Y6R4),0.051,-0.027,-0.026,0.011,-0.014,0.018,0.105,0.051,-0.101,-0.013
